Results from the supplement of paper PMC9023506.
Structures can show the parent of a compound that is named as a salt.

Each molecule was assayed on Danio rerio larvae (5 dpf) (assay: optomotor response to green moving lines, difference vs DMSO (percentage points (treated minus DMSO)); higher = more of the behaviour than the DMSO vehicle control). Settings: 10 µM; exposure time: 3 h pre-incubation + 3 h imaging.
Procedure: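 5-dpf wild-type zebrafish larvae were imaged in 96-well plates. They were treated with 190 Tocris FDA-approved drugs at 10 µM (1 µl/ml DMSO) for 3 h before and 3 h during imaging at 28.5 °C, 48 larvae per drug. Automated image analysis gave % time moving and optomotor responses. Values are drug group mean minus DMSO vehicle mean (n=844), in percentage points, for 10 behaviours.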

SMILES | optomotor response to green moving lines
O=c1[nH]c2ccccc2n1C1CCN(CCCC(c2ccc(F)cc2)c2ccc(F)cc2)CC1 [Pimozide] | -16.3
CCN(C)C(=O)Oc1cccc([C@H](C)N(C)C)c1 [Rivastigmine tartrate] | -8.15
C=CCN1C[C@H](C(=O)N(CCCN(C)C)C(=O)NCC)C[C@@H]2c3cccc4[nH]cc(c34)C[C@H]21 [Cabergoline] | -10.2
CC(O)(CS(=O)(=O)c1ccc(F)cc1)C(=O)Nc1ccc(C#N)c(C(F)(F)F)c1 (stereo unspecified) [Bicalutamide] | 1.12
CC[C@@H](C(N)=O)N1CCCC1=O [Levetiracetam] | 4.63
C=C1C[C@@H]2[C@H](CC[C@]3(C)C(=O)CC[C@@H]23)[C@@]2(C)C=CC(=O)C=C12 [Exemestane] | 9.98
COc1ccc(C(CN(C)C)C2(O)CCCCC2)cc1 (stereo unspecified) [Venlafaxine hydrochloride] | 1.84
CC(C)C[C@H]1C(=O)N2CCC[C@H]2[C@]2(O)O[C@](NC(=O)[C@@H]3C=C4c5cccc6[nH]c(Br)c(c56)C[C@H]4N(C)C3)(C(C)C)C(=O)N12 [Bromocriptine mesylate] | -20.3
CN1C[C@H](C(=O)N[C@]2(C)O[C@@]3(O)[C@@H]4CCCN4C(=O)[C@H](Cc4ccccc4)N3C2=O)C[C@@H]2c3cccc4[nH]cc(c34)C[C@H]21 [Dihydroergotamine mesylate] | 16.2
N[C@@H]1C[C@H]1c1ccccc1 [Tranylcypromine hydrochloride] | 0.888
COc1cc2c(cc1OC)C1CC(=O)C(CC(C)C)CN1CC2 (stereo unspecified) [Tetrabenazine] | -9.74
